Sampled rows, rich in hits. Any-hit rate of the full collection: about 3.7%.
tim23-1 inh = growth inhibitors of tim23-1 mutant yeast | S. cerevisiae tim23-1 growth, BacTiter-Glo luminescence, 24 h | inhibition, % at 20 µM | 330,000 compounds, 1.3% hits;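 active means growth inhibition of the mutant yeast at or above 50%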;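 further: temperature-sensitive mutant grown at 25 °C; plate controls were DMSO-treated mutant yeast for no effect and medium wells lacking yeast for full effect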
tim10-1 inh = growth inhibitors of tim10-1 mutant yeast. S. cerevisiae tim10-1 ts strain growth, BacTiter-Glo, 24 h. inhibition, % at 20 µM. 330,000 compounds, 2.2% hits;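 active means inhibition of at least 40%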;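 further: mutant grown at 25 °C; 0% = DMSO wells with yeast and 100% = wells holding no yeast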
Rce1 inhib = inhibitors of yeast Ras-converting enzyme; Q03530; yeast membranes, quenched prenylated peptide cleavage fluorescence; calls only; 290,000 compounds, 0.27% hits;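 active means fall in fluorescence gain of 50% or more versus controls, with final raw signal at or below 3038400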;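 further: plate controls were neutral control wells for no effect and wells lacking membranes for full effect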
Target sequence (Q03530 whole entry, looked up): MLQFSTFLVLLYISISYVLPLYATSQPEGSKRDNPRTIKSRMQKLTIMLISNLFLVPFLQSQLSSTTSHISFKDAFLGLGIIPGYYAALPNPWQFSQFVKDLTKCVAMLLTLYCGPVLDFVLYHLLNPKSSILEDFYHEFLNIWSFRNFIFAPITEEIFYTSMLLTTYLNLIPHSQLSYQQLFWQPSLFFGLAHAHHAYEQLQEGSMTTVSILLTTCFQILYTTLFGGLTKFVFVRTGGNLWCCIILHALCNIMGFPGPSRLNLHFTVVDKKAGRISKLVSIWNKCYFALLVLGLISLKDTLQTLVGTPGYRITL
TIM10 inh = growth inhibitors of TIM10 yeast strain; S. cerevisiae TIM10 strain growth, BacTiter-Glo luminescence, 24 h; inhibition, % at 10 µM; 330,000 compounds, 1.4% hits; AID 463195;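 active means inhibition of 40% or more at the single tested concentration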;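 further: wild-type TIM10 isogenic control strain grown at permissive 25 °C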
PfHsp90 set2 = reduces growth (ATP signal) of yeast expressing P. falciparum Hsp90; S. cerevisiae expressing PfHsp90, BacTiter-Glo ATP, 48 h; yeast lacking PDR1 and PDR3 efflux regulators; inhibition, % at 9.4 µM; 310,000 compounds, 0.32% hits;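 active means every replicate shows inhibition above about 80%, whatever the replicate mean, limit read from the data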;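 further: 0% = DMSO neutral controls and 100% = 20 µM radicicol positive controls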
tim10-1 confirm = confirmation of tim10-1 mutant yeast growth inhibitors; shares compounds with tim10-1 inh; S. cerevisiae tim10-1 ts strain growth, BacTiter-Glo, 24 h; inhibition, % at 20 µM; 7,400 compounds, 56% hits; AID 463213;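 active means inhibition of yeast growth at or above a set limit in either of two repeat tests at 20 µM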;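 further: tim10-1 mutant grown at permissive 25 °C to find synthetic lethal compounds; 0% = DMSO yeast wells and 100% = medium wells without yeast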
TIM10 conf = TIM10 yeast growth inhibition, confirmed. shares compounds with TIM10 inh. S. cerevisiae tim10 strain growth, BacTiter-Glo luminescence, 24 h. inhibition, % at 10 µM. 4,600 compounds, 63% hits;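 active means inhibition of yeast growth at or above a set limit in either of two replicates at 10 µM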;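 further: this counterscreen used the strain with wild-type TIM10; 0% = yeast with DMSO and 100% = medium wells lacking yeast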
tim23-1 conf = tim23-1 yeast growth inhibition, confirmed; shares compounds with tim23-1 inh; S. cerevisiae tim23-1 growth, BacTiter-Glo luminescence, 24 h; inhibition, % at 20 µM; 4,400 compounds, 83% hits; AID 463218;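 active means inhibition above about 39% in either of two replicate wells at 20 µM, limit read from the data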;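 further: temperature-sensitive tim23-1 mutant grown at 25 °C; 0% = DMSO wells with yeast and 100% = medium wells without yeast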
* marks the source's active call; other numbers are inactive results; i = inactive; x = no result shown; + = active, no number.

SMILES	tim23-1 inh	tim10-1 inh	Rce1 inhib	TIM10 inh	PfHsp90 set2	tim10-1 confirm	TIM10 conf	tim23-1 conf
O=c1ccc2c(O)c3ccoc3cc2o1	-1	9	x	9	-8	x	x	x
N#CC(C#N)=Cc1ccc(O)c(O)c1	12	22	x	1	9	x	x	x
COc1ccc(CCNC2CCCCC2)cc1	-4	-5	i	-18	2	x	x	x
COc1ccc(N2C(=O)NC(=O)/C(=C\c3ccccc3[N+](=O)[O-])C2=O)cc1	4	-9	i	-5	-12	x	x	x
N=C(N)c1c(O)n(C2CCCCC2)c(=O)n(C2CCCCC2)c1=O	66*	54*	i	15	-4	33*	x	52*
O=C(OCC(=O)c1ccc([N+](=O)[O-])cc1)/C(=C/c1ccc(Cl)cc1)NC(=O)c1ccccc1	31	35	i	45*	-8	x	23	x
CCOP(=O)(OCC)/C(C#N)=C/c1ccc(Br)cc1	69*	45*	i	51*	7	39*	52*	56*
O=C1N[C@H](Cc2ccccc2)C(=O)N2[C@@H]3[C@H](C[C@@H]12)c1ccccc1N3OOSc1ccccc1	24	31	i	41*	1	x	25	x
CN(C)[C@@H]1C(=O)C(C(N)=O)=C(O)[C@@]2(O)C(=O)C3=C(O)c4c(O)cccc4[C@@](C)(O)C3[C@H](O)C12 (stereo partly specified)	-11	2	i	-1	16	x	x	x
O=C(c1ccc(Cl)cc1)C1CCCN(Cc2ccc3ncccc3c2)C1 (stereo unspecified)	-69	-42	i	-21	-17	x	x	x
C[C@H]1C[C@@H](C)C(=O)[C@@H]([C@H](O)CC2CC(=O)NC(=O)C2)C1	77*	58*	i	72*	106*	23	63*	-10
CN1C(=O)NC(=O)C(C)(C2=CCCCC2)C1=O (stereo unspecified)	-5	-7	i	10	x	x	x	x
Cc1c2ccncc2c(C)c2c1[nH]c1ccccc12	56*	63*	i	57*	-5	31	70*	62*
O=c1oc2ccccc2c(O)c1[C@H]1c2ccc(O)cc2Oc2c1c(=O)oc1ccccc21	57*	53*	i	69*	-11	58*	59*	48*
COc1ccc(C[C@H]2NC[C@H](O)[C@H]2OC(C)=O)cc1	36	73*	i	75*	5	69*	81*	x
NC1=C([N+](=O)[O-])C(c2ccc3c(c2)OCO3)c2c(c3ccccc3oc2=O)O1 (stereo unspecified)	16	5	i	1	x	x	x	x
CN1C(=O)NC(=O)/C(=C/c2ccc([N+](=O)[O-])s2)C1=O	71*	74*	i	90*	46	67*	44*	80*
CCN(CC)C(=O)c1ccc(NC(=O)Nc2ccccc2F)cc1	66*	56*	i	42*	66	68*	40*	64*
Cc1ccc(-c2cc(-c3ccc(C)cc3)[n+](-c3ccc(C(=O)[O-])cc3)c(-c3ccc(C)cc3)c2)cc1	-1	12	i	-4	0	x	x	x
COc1ccc(OC)c(N2C(=O)NC(=O)/C(=C\c3ccc([N+](=O)[O-])s3)C2=O)c1	52*	69*	i	84*	91*	73*	40*	72*
CC(C)(C)c1cc(C=C(C#N)C#N)cc(C(C)(C)C)c1O	62*	78*	x	70*	-2	82*	83*	72*
CN1C(=O)NC(=O)/C(=C/c2ccc([N+](=O)[O-])o2)C1=O	10	9	i	-1	x	x	x	x
O=c1c2ccccc2nc(/C=C/c2ccc([N+](=O)[O-])o2)n1-c1ccc(O)cc1	-4	-4	i	0	-59	x	x	x
O=C(O)Cn1cc(C(=O)c2ccccc2F)c2ccccc21	9	5	i	-1	-7	x	x	x
c1ccc(-c2[nH]c(-c3ccccc3)[n+](CC3CO3)c2-c2ccccc2)cc1 (stereo unspecified)	55*	49*	i	48*	-2	34*	-11	50*
SMILES	tim23-1 inh	tim10-1 inh	Rce1 inhib	TIM10 inh	PfHsp90 set2	tim10-1 confirm	TIM10 conf	tim23-1 conf
CN[C@H]1C[C@H]2O[C@@](C)([C@H]1OC)n1c3ccccc3c3c4c(c5c6ccccc6n2c5c31)C(=O)NC4	64*	58*	i	74*	x	44*	67*	70*
O=C1NC(=O)N(c2ccccc2)C(=O)/C1=C\c1ccc([N+](=O)[O-])s1	68*	66*	i	85*	x	76*	26	76*
OCCCCO	7	6	x	5	x	x	x	x
COc1cc(C=C2C(=O)NC(=O)NC2=O)ccc1O	0	4	i	94*	-7	x	-4	x
CC(C)C(=O)c1cn(Cc2ccc(C#N)cc2)c2ccccc12	18	25	i	41*	16	x	8	x
CC(C)Oc1cc(-n2c(=S)[nH]c3ccccc3c2=O)c(Cl)cc1Cl	53*	45*	i	45*	-65	24	42*	52*
Cc1cccc(-n2c(/C=C/c3ccc([N+](=O)[O-])o3)nc3ccccc3c2=O)c1	27	57*	i	47*	-27	51*	-1	x
CCN(CC)C(=O)c1ccc(NC(=O)CCCSc2ccccc2)cc1	16	6	i	-37	13	x	x	x
NCCCCCC(=O)OC1N=C(c2ccccc2Cl)c2cc(Br)ccc2NC1=O (stereo unspecified)	14	-6	i	10	6	x	x	x
c1ccc(N2C3C4CC(C5CCCC54)C32)cc1 (stereo unspecified)	x	x	x	x	15	x	x	x
C[C@@H]1CC[C@@]2(NC1)O[C@H]1C[C@H]3[C@@H]4CC=C5C[C@@H](O)CC[C@]5(C)[C@H]4CC[C@]3(C)[C@H]1[C@@H]2C	54*	51*	i	49*	-12	27	51*	68*
Cc1ccc(-c2cc(-c3ccccc3)cc(-c3ccccc3)[n+]2-c2ccccc2)cc1	21	24	+	41*	-13	x	35*	x
COc1cccc(-n2c(=S)[nH]c3ccccc3c2=O)c1	-4	12	i	-18	3	x	x	x
CN(C(=O)Oc1cccc2ccccc12)C1C=CCC1 (stereo unspecified)	x	x	x	x	-21	x	x	x
O=C(COC(=O)Cc1ccccc1)NNC(=O)c1ccc([N+](=O)[O-])cc1	5	-3	x	3	-9	x	x	x
Cc1ccc(C2=NN(CCC(=O)N3CCC4(CC3)OCCO4)C(=O)CC2)cc1	1	16	i	9	10	x	x	x
